SW480 rereplic – A quantitative high throughput screen for small molecules that induce DNA re-replication in SW480 colon adenocarcinoma cells; SW480 DNA re-replication, Hoechst DNA content imaging, 48 h; Potency, µM (titrated, usually from 46.1 µM), inactives show top-dose re-replication activation, actives largely listed as activators; actives 1.8% (n = 340,000); AID 624297, 2012; also: % of control where 0% means no effect; nearly all actives have a fitted effect of over 55% in size
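Image-based read-out: total Hoechst fluorescence of nuclei (405 nm excitation, 500-530 nm emission), with hits raising the fraction of high-intensity nuclei. SW480 colon cells incubated 48 hr with compounds at 37 C.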
AT treatment – qHTS Assay for Identifying a Potential Treatment of Ataxia-Telangiectasia. F2112 A-T fibroblasts, KAP-1 phosphorylation AlphaLISA; neocarzinostatin DNA damage 30 min before lysis. Potency, µM (titrated, usually from 57.5 µM), without a hit: top-dose activation, actives largely listed as activators. actives 0.19% (n = 320,000). AID 485349, 2010; also: % of control where 0% means no effect; nearly all actives have a fitted effect of over 45% in size
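ATM-like activity read as KAP-1 phosphorylation via AlphaLISA donor/acceptor antibody pairs after lysis and 6 hr at 25C. Cells were ATM-null patient fibroblasts (F2112, hTERT), dosed 60 min, then exposed to the DSB inducer NCS for 30 min.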
ELG1 genotox – qHTS screen for small molecules that induce genotoxicity in human embryonic kidney (HEK293T) cells expressing luciferase-tagged ELG1. HEK293T ELG1-luciferase reporter, luminescence, 16 h. Potency, µM (top dose mostly 46 µM), for inactives: at the top dose activity change, positive = activation, usual class: activators. actives 1.3% (n = 330,000); also: % of control where 0% means no effect; nearly all actives have a fitted effect of over 60% in size
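HEK293T cells expressing luciferase-tagged ELG1 were treated with compound or DMSO for 16 hr at 37°C. Luciferase activity was then read after 30 min with ONE-Glo at room temperature; rising signal flags genetic stress.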
ELG1 repair inh – qHTS screen for small molecules that inhibit ELG1-dependent DNA repair in human embryonic kidney (HEK293T) cells expressing luciferase-tagged ELG1; HEK293T ELG1-luciferase reporter, luminescence, 16 h; DNA damage induced by 5-fluorouridine; Potency, µM (highest dose often 46.1 µM), without a hit: at the top dose activity change, negative = inhibition, most hits filed as inhibitors; actives 2.3% (n = 330,000); AID 504467, 2011; also: % is scaled to controls: 0 for no effect and ±100 for the full control effect; nearly all actives have a fitted effect of over 55% in size
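Overnight (16 hr) co-exposure of 2,000 cells/well to 5-fluorouridine and compound at 37 °C preceded detection. Luciferase was quantified via ONE-Glo luminescence; loss of signal denotes inhibition.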
p53 reactivation – qHTS assay for re-activators of p53 using a Luc reporter. H1299 p53-A138V BP100-luciferase reporter, luminescence, 24 h. actives 0.063% (n = 320,000). Potency, µM (highest dose often 92.2 µM), without a hit: at the top dose activity change, positive = activation, most hits filed as activators; also: % of control where 0% means no effect; nearly all actives have a fitted effect of over 45% in size
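H1299 (p53-null), stable ts p53-A138V + BP100-Luc; 1000 cells/well, Opti-MEM/10% FBS; cpd 4 pt, 1:5; 24 h, 37 deg C, 5% CO2; detection reagent 10 min RT; luminescence.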
MCF10A rereplic – A quantitative high throughput screen for small molecules that induce DNA re-replication in MCF 10a normal breast cells; MCF 10A DNA re-replication, Hoechst nuclear intensity, 48 h; Potency, µM (series often up to 46.1 µM), for inactives: at the highest dose activity, positive = re-replication, most hits filed as activators; actives 2.9% (n = 350,000); AID 624296, 2012; also: % of control where 0% means no effect; nearly all actives have a fitted effect of over 50% in size
* hit, by the source's call; ? = inconclusive; · = no result shown; [ ] = another dose, or the depositor's remark. A selection: hits, their analogues and other compounds. The true share with any hit is near 7.1%. Calls follow the shape of the dose curve; as a rule, active = well fitted curve in the direction sought with a large enough effect; inconclusive = small, poorly fitted or top-dose-only effect, or another doubt; inactive = no such curve, though single readings can be large; an effect the other way counts as inactive or inconclusive. Potency is read from the fitted curve at half-maximal effect.

SMILES | SW480 rereplic | AT treatment | ELG1 genotox | ELG1 repair inh | p53 reactivation | MCF10A rereplic
O=[N+]([O-])c1cccnc1NCCc1ccccc1 | -1% | -3% | ? | ? | 9% | -3%
O=C(N/N=C/c1ccc([N+](=O)[O-])s1)c1cccc(Br)c1 | 10µM* | · | -1% | 10µM* | 7% | ?
O=C(/C=C/c1ccc(Br)cc1)NC1CCCCCC1 | 1% | 1% | ? | ? | 10% | -2%
CN(C)CCCNC(=S)NCCNc1nc2cc3c(cc2cc1C#N)OCO3 | 15µM* | 10% | 1% | 8% | 4% | 21µM*
Cc1ccc(NC(=O)CCc2nnc3ccc(N4CCC5(CC4)OCCO5)nn23)nc1 | 2% | 0% | 1% | 5.8µM* | 1% | -6%
Cc1cc(C)n(CC(=O)Nc2ccc(N3CCOCC3)c(Cl)c2)c(=O)c1C#N | -20% | -2% | -5% | -6% | -6% | -10%
Cc1cccc(C)c1NC(=O)CC12CCCN1CCC2 | -1% | · | · | · | · | 7%
COc1cccc(OC)c1OCc1cc(C2C3CCCC=C3C(C#N)=C(N)C2(C#N)C#N)c(C)cc1C (stereo not given) | 18µM* | 1% | -7% | -13% | 6% | 13µM*
O=C(Nc1ccc2ccccc2c1)c1cc(F)c(F)cc1Cl | 21% | -6% | ? | ? | -5% | 0%
CC(CC(=O)c1cccs1)CC(=O)c1cccs1 | 16µM* | 33% | 29% | ? | ? | 18µM*
CC1(C)CC(=O)c2cnc(N3CCc4ccccc4C3)nc2C1 | 1% | 12% | 1.8µM* | ? | 32% | 14%
Cc1cccc(N(CC(=O)NC2CCCCC2)C(=O)c2ccc(C)s2)c1 | 7.3µM* | 0% | -3% | -8% | 2% | ?
Cc1ccn2cc(C34CC5CC(CC(C5)C3)C4)nc2c1 | 21µM* | 5% | -3% | ? | 1% | ?
CCOC(=O)N1CCc2cc(OC)c(OC)c3c2c1cc1cc(OC)c(OC)cc13 | 18µM* | · | · | · | · | 15µM*
Cc1ccc(NC(=O)COC(=O)C2=NN(c3ccccc3)C(=O)CC2)c(Br)c1 | 1% | 9% | 4% | 25% | ? | 0%
O=C(O)c1cc(N2C(=O)CCC2=O)ccc1Cl | 14% | 6% | -2% | -1% | · | ?
CCc1ccc(NC(=O)c2ccccc2NC(=O)C2CCCO2)cc1 (stereo not given) | 8% | · | 12µM* | ? | ? | 2%
COc1ccc([C@]23Cc4ccccc4C(O2)C2=C(CC4(CCCCC4)OC2=O)O3)cc1 | · | -11%[11.5 µM] | · | · | · | ·
COc1ccc2c(=O)c(-c3ccc4c(c3)OCO4)coc2c1 | 2% | 8% | 2.9µM* | ? | ? | -2%
Cc1ccc(CSc2nc3c(c(SCC(=O)O)n2)CCCC3)cc1 | -4% | -2% | 4% | -11% | -2% | 11%
O=C(N/N=C/c1ccc(OC(=O)c2ccccc2Cl)cc1)c1ccccn1 | -6% | 12% | 8.2µM* | ? | ? | -1%
N/C(=C\C(=O)c1cc(Cl)ccc1O)C(Cl)(Cl)Cl | 10µM* | 4% | ? | ? | -11% | 12µM*
COc1ccc2c(c1)oc1c(SCc3nc4ccccc4[nH]3)nc(C)nc12 | 0% | -2% | -2% | ? | 22% | ?
CCC(C)Sc1cccc(-c2nc3ccccn3c2NCc2ccccc2)c1 (stereo not given) | 1% | 17% | -4% | ? | 11% | 18µM*
CN(C)CCN(CC1CCCN(Cc2ccccc2F)C1)C(=O)c1ccc(F)cc1 (stereo not given) | 3% | 3% | 2% | 1% | 20µM* | 5%
SMILES | SW480 rereplic | AT treatment | ELG1 genotox | ELG1 repair inh | p53 reactivation | MCF10A rereplic
Cc1ccc(NC(=O)CC2CCCC2)c(Br)c1 | ? | 1% | ? | ? | ? | -16%
CN(CC(=O)Nc1ccccc1Br)C(=O)C1CCN(C(=O)c2ccc(Cl)cc2)CC1 | 8% | · | · | · | · | 6%
C=CCCO[C@@H]1O[C@@H](C)[C@H](O)C[C@H]1O | -6% | -10% | 1% | 13% | 3% | -2%
CN(C)c1ncc(C2=C(Cl)C(=O)C(N3CCCC3)=C(Cl)C2=O)s1 | 9.2µM* | · | · | · | · | ?
Cc1cc(C(C)(C)C)ccc1OCCCCN1CCCC1 | 4% | 7% | -2% | 12% | 0% | 13µM*
CCOC(=O)c1c(C)[nH]c(C(=O)N/N=C/c2ccc(Br)cc2)c1C | 0.73µM* | 0% | 4% | -4% | 6% | ?
O=C1CSC(=S)N1Cc1cccnc1 | 25% | 2% | -7% | -19% | -25% | 3.3µM*
COC(=O)/C=c1/s/c(=C(/C#N)C(=O)N2CCOCC2)n(-c2ccccc2)c1=O | -6%[9.22 µM] | -4% | 2% | ? | -4% | ?
N#Cc1ccsc1NC(=O)c1cccc([N+](=O)[O-])c1 | 14% | 11% | -4% | 5.8µM* | 3% | 12%
CCOC1=C/C(=C/c2c(N)n3nc(-c4ccccc4)sc3nc2=O)C=CC1=O | -7% | -2% | -1% | -8% | -1% | 26µM*
Cc1cc(C)n2cc(-c3ccc(Cl)cc3)c(C(=O)O)c2n1 | 12% | 5% | 16µM* | ? | 11% | ?
Cc1cnc(CN2CCc3c([nH]c4ccccc34)C2CC(C)C)[nH]1 (stereo not given) | 6.5µM* | -6% | -6% | -7% | -5% | ?
Cc1ccc(-c2cc(C(F)(F)F)nc(SCC(=O)c3cccc([N+](=O)[O-])c3)n2)cc1 | ? | 3% | -6% | 18µM* | 1% | ?
O=C1C=C(c2ccccc2)C(c2ccccc2)C1O (stereo not given) | 1% | · | · | · | · | 0%
O=C(N=C1SC2CS(=O)(=O)CC2N1Cc1ccccc1Cl)C1CCCO1 (stereo not given) | 11% | 7% | 0%[9.26 µM] | 7% | 3% | 6%
Cn1c(C(=O)N2CCCC(Nc3ccc(F)cc3)C2)cc2ccccc21 (stereo not given) | -10% | 5% | -1% | -2% | 2% | 2%
